In PubChem BioAssay (NCI):
Compounds without any hit were thinned out: in the full panel of roughly 83,000, 20% have a hit.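 Percent growth is the endpoint: 0 to 100 indicates growth inhibition (40 means 60% inhibition), 0 means no net growth, and negative values indicate cell death.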 Active and inactive are the calls of the source. How the source made its calls: active means growth percent below 10; inactive means the rest.

Tests used:
Experiment in all cases: NCI-60 one-dose screen, 48 h (100 = growth as untreated, 0 = no growth, -100 = all killed)
Settings in all cases: 10 µM
DU-145 prostate = test system: DU-145 prostate
K-562 leukemia = test system: K-562 leukemia
MALME-3M melanoma = test system: MALME-3M melanoma
MDA-MB-231 breast = test system: MDA-MB-231 breast
RXF 393 renal = test system: RXF 393 renal
SF-268 CNS = test system: SF-268 CNS
SF-295 CNS = test system: SF-295 CNS
SF-539 CNS = test system: SF-539 CNS
UACC-257 melanoma = test system: UACC-257 melanoma
M14 melanoma = test system: M14 melanoma

Measured: growth

Cc1nc2sccn2c1-c1csc(Nc2cccc(Cl)c2C)n1
inactive: DU-145 prostate 78.7% | K-562 leukemia 16% | MALME-3M melanoma 58.9% | MDA-MB-231 breast 65.4% | RXF 393 renal 67.8% | SF-268 CNS 80.1% | SF-295 CNS 37.8% | SF-539 CNS 63.8% | UACC-257 melanoma 34% | M14 melanoma 50.8%

N#CN1CC[C@H](C(=O)Nc2ncc(-c3ccccc3)s2)C1
inactive: SF-295 CNS 18.8%
active: DU-145 prostate 0.607% | K-562 leukemia 2.31% | MALME-3M melanoma -16.4% | MDA-MB-231 breast 3.84% | RXF 393 renal -45% | SF-268 CNS 0.182% | SF-539 CNS -16.9% | UACC-257 melanoma -8.04% | M14 melanoma -7.98%

COc1ccc(/C(CS(=O)(=O)c2ccccc2)=N\O)cc1
inactive: DU-145 prostate 119% | K-562 leukemia 103% | MALME-3M melanoma 106% | MDA-MB-231 breast 113% | RXF 393 renal 92.1% | SF-268 CNS 115% | SF-295 CNS 88.5% | SF-539 CNS 102% | UACC-257 melanoma 95.8% | M14 melanoma 109%

CCCCCC(=O)N1c2ccccc2NC2=C(C(=O)CC(c3ccc(OC)c(OC)c3)C2)C1c1ccc(C(F)(F)F)cc1 (stereo not given)
inactive: DU-145 prostate 85% | K-562 leukemia 28.4% | MALME-3M melanoma 84.3% | MDA-MB-231 breast 69% | SF-268 CNS 57.3% | SF-295 CNS 36.1% | SF-539 CNS 80.7% | UACC-257 melanoma 41.8% | M14 melanoma 58.3%
active: RXF 393 renal 1.04%

CC(C)c1[nH]nc2c(NCc3ccc(-c4ccccn4)cc3)nc(SCCN(C)C)nc12
active: K-562 leukemia 5.19% | MALME-3M melanoma -52.2% | MDA-MB-231 breast 1.25% | RXF 393 renal -69.1% | SF-268 CNS 6.37% | SF-295 CNS 2.15% | SF-539 CNS -43.5% | UACC-257 melanoma -4.44% | M14 melanoma -32.9%
inactive: DU-145 prostate 11.4%

COc1ccc2c(=O)cc(C(Cl)(Cl)Cl)oc2c1
active: DU-145 prostate 0.575% | K-562 leukemia -12.7% | MALME-3M melanoma -87.5% | MDA-MB-231 breast -31.1% | RXF 393 renal -72.1% | SF-268 CNS -36.4% | SF-295 CNS -31.1% | SF-539 CNS -27.4% | UACC-257 melanoma -48.9% | M14 melanoma -67.1%

CCCOCC(O)CNCCN (stereo not given)
inactive: DU-145 prostate 127% | K-562 leukemia 99.3% | MALME-3M melanoma 106% | MDA-MB-231 breast 97.5% | RXF 393 renal 110% | SF-268 CNS 113% | SF-295 CNS 94.2% | SF-539 CNS 93.2% | UACC-257 melanoma 95.9% | M14 melanoma 109%

N#Cc1cnc2ccc(NCc3cnc[nH]3)cc2c1Nc1ccc(F)c(Cl)c1
inactive: DU-145 prostate 39.5% | K-562 leukemia 66.8% | MALME-3M melanoma 110% | MDA-MB-231 breast 78% | RXF 393 renal 52.8% | SF-268 CNS 63.2% | SF-295 CNS 94.4% | SF-539 CNS 92.1% | UACC-257 melanoma 84.3% | M14 melanoma 72.1%

O=S(=O)(NCCO)c1ccc(OCCOc2ccc(S(=O)(=O)NCCO)cc2)cc1
inactive: DU-145 prostate 107% | K-562 leukemia 106% | MALME-3M melanoma 87% | MDA-MB-231 breast 89.6% | RXF 393 renal 102% | SF-268 CNS 102% | SF-295 CNS 98.1% | SF-539 CNS 94.4% | UACC-257 melanoma 95% | M14 melanoma 102%

Cn1c([N+](=O)[O-])cnc1/C=C1\Oc2ccc(Br)cc2C1=O
inactive: SF-295 CNS 11.2%
active: DU-145 prostate -57.9% | K-562 leukemia -0.493% | MALME-3M melanoma -53.4% | MDA-MB-231 breast -14.8% | RXF 393 renal -59% | SF-268 CNS -16.9% | SF-539 CNS -59.5% | UACC-257 melanoma -38.5% | M14 melanoma -35%

COc1cc(OC)cc(N2CCN(C(=O)Nc3nc4cc(F)ccc4nc3OC)CC2)c1
active: DU-145 prostate 1% | MDA-MB-231 breast 1.05% | SF-539 CNS -12.2% | M14 melanoma 1.15%
inactive: K-562 leukemia 12.8% | MALME-3M melanoma 44.6% | RXF 393 renal 22.1% | SF-268 CNS 29.2% | SF-295 CNS 15% | UACC-257 melanoma 72.7%

N#CCC1CCCC1
inactive: DU-145 prostate 127% | K-562 leukemia 106% | MALME-3M melanoma 114% | MDA-MB-231 breast 104% | RXF 393 renal 107% | SF-268 CNS 114% | SF-295 CNS 90.6% | SF-539 CNS 111% | UACC-257 melanoma 100% | M14 melanoma 105%

COc1cc(Cl)cc(-c2nn(-c3cccc(NC(=O)Nc4cccc(C(F)(F)F)c4)c3)cc2-c2ccncc2)c1
active: K-562 leukemia 7.61% | MALME-3M melanoma -16.6% | MDA-MB-231 breast -9.21% | SF-295 CNS -7.87% | UACC-257 melanoma -11.7% | M14 melanoma 9.99%
inactive: DU-145 prostate 15.9% | RXF 393 renal 11.8% | SF-268 CNS 27.9% | SF-539 CNS 17%

COc1ccc(-c2cc(/C=C/C(=O)c3ccc(N)cc3)[nH]n2)cc1OC
inactive: DU-145 prostate 22.8% | K-562 leukemia 24.4% | MALME-3M melanoma 109% | MDA-MB-231 breast 38.8% | RXF 393 renal 21.2% | SF-268 CNS 18.8% | SF-295 CNS 41% | UACC-257 melanoma 126% | M14 melanoma 84.4%
active: SF-539 CNS 7.79%

CC(=O)OCC(COC(C)=O)(COC(C)=O)COC(C)=O
inactive: DU-145 prostate 103% | K-562 leukemia 95.4% | MALME-3M melanoma 94.6% | MDA-MB-231 breast 105% | RXF 393 renal 104% | SF-268 CNS 94.7% | SF-295 CNS 103% | SF-539 CNS 111% | UACC-257 melanoma 103% | M14 melanoma 108%

COc1cc(C)c2sc3ccccc3c(=O)c2c1NCCN(C)C
active: K-562 leukemia -1.18% | UACC-257 melanoma -22.8%
inactive: DU-145 prostate 77.1% | MALME-3M melanoma 38.9% | MDA-MB-231 breast 27.9% | RXF 393 renal 59.3% | SF-268 CNS 61.3% | SF-295 CNS 53.6% | SF-539 CNS 66.7% | M14 melanoma 24%

COc1ccc2oc(=O)cc(C(c3ccc[nH]3)c3ccc[nH]3)c2c1
active: K-562 leukemia 4.44% | RXF 393 renal -31.3% | SF-295 CNS 6.39% | SF-539 CNS 1.28% | M14 melanoma 8.91%
inactive: DU-145 prostate 13.3% | MALME-3M melanoma 49.6% | MDA-MB-231 breast 13.2% | SF-268 CNS 18.7% | UACC-257 melanoma 32.5%

CCN(Cc1ccccc1)C1CCN(Cc2cc(Br)ccc2O)CC1
inactive: DU-145 prostate 67.4% | K-562 leukemia 11.6% | MALME-3M melanoma 42.7% | MDA-MB-231 breast 26.3% | RXF 393 renal 48.7% | SF-268 CNS 65.9% | SF-295 CNS 63.8% | SF-539 CNS 74.8% | UACC-257 melanoma 46.1% | M14 melanoma 46.6%

CC(C)OCc1cc(CN2CCN(c3cccc(Cl)c3)CC2)c(O)c2ncccc12
active: K-562 leukemia 3.38% | MALME-3M melanoma -40.6% | MDA-MB-231 breast -41.9% | RXF 393 renal -14.9% | SF-268 CNS 5.89% | SF-295 CNS -71.8% | SF-539 CNS -6.98% | UACC-257 melanoma -36.7% | M14 melanoma -17%
inactive: DU-145 prostate 11.8%

O=C1NN(c2ccccc2)C(c2cccnc2)=N/C1=C\c1cccnc1
inactive: DU-145 prostate 93.1% | K-562 leukemia 102% | MALME-3M melanoma 105% | MDA-MB-231 breast 92.6% | RXF 393 renal 99.5% | SF-268 CNS 89.4% | SF-295 CNS 95.1% | SF-539 CNS 102% | UACC-257 melanoma 105% | M14 melanoma 91.7%

Cc1cc(C)c(/C=C2\C(=O)Nc3ccc(NC(=O)CCCCCCC(=O)NO)cc32)[nH]1
inactive: DU-145 prostate 19.3% | K-562 leukemia 22.7% | MALME-3M melanoma 18.7% | MDA-MB-231 breast 12% | RXF 393 renal 19.1% | SF-268 CNS 22.8% | SF-295 CNS 30% | SF-539 CNS 15% | M14 melanoma 18.4%
active: UACC-257 melanoma 0.0206%

CC(CNC(Cc1ccccc1)c1ccccc1)NC(Cc1ccccc1)c1ccccc1 (stereo not given)
active: K-562 leukemia 8.06%
inactive: DU-145 prostate 21.4% | MALME-3M melanoma 45% | MDA-MB-231 breast 17.4% | RXF 393 renal 43.7% | SF-268 CNS 53.5% | SF-295 CNS 61.2% | SF-539 CNS 52.7% | UACC-257 melanoma 76.9% | M14 melanoma 30.4%

Nc1ccc(C2=CC(c3ccc(Cl)cc3)N3C=CSC3=N2)cc1 (stereo not given)
active: DU-145 prostate -44.6% | K-562 leukemia 3.22% | MALME-3M melanoma -82.8% | MDA-MB-231 breast -14.4% | RXF 393 renal -93.1% | SF-268 CNS -41.9% | SF-295 CNS -0.33% | SF-539 CNS -55.8% | UACC-257 melanoma -78.1% | M14 melanoma -71.1%

Nc1c(C(=O)NC2CCCCC2)sc2nc3c(cc12)C(=O)CCC3
inactive: DU-145 prostate 102% | K-562 leukemia 88.4% | MALME-3M melanoma 139% | MDA-MB-231 breast 101% | RXF 393 renal 92.1% | SF-268 CNS 109% | SF-295 CNS 88.8% | SF-539 CNS 107% | UACC-257 melanoma 88.1% | M14 melanoma 103%

Cc1nc2ccc(-n3c(-c4ccc(Cl)cc4)nc4ccccc4c3=O)cc2n1Cc1ccccc1
inactive: DU-145 prostate 95.2% | K-562 leukemia 85.6% | MALME-3M melanoma 89.4% | MDA-MB-231 breast 88.1% | RXF 393 renal 104% | SF-268 CNS 92.4% | SF-295 CNS 90.2% | SF-539 CNS 96.8% | UACC-257 melanoma 78.2% | M14 melanoma 95.1%

CCCC(C)c1ccc(OCCCCCCN2CCNCC2)cc1 (stereo not given)
active: K-562 leukemia -34.1% | MDA-MB-231 breast -0.569% | RXF 393 renal -13.3% | SF-295 CNS -6.71%
inactive: DU-145 prostate 38.4% | MALME-3M melanoma 37% | SF-268 CNS 70.4% | SF-539 CNS 56.1% | UACC-257 melanoma 79% | M14 melanoma 57.5%

COc1cc(CSc2nc3ccc(C)cc3c(=O)n2-c2ccccc2)cc(OC)c1OC
active: SF-539 CNS 3.56%
inactive: DU-145 prostate 29.8% | K-562 leukemia 10.4% | MALME-3M melanoma 42.5% | MDA-MB-231 breast 38% | RXF 393 renal 14.2% | SF-268 CNS 47.5% | SF-295 CNS 32.8% | UACC-257 melanoma 50.2% | M14 melanoma 17.2%

CC(=O)/C(=C\c1ccc(Cl)cc1)c1ccccc1
active: DU-145 prostate 0.722% | K-562 leukemia 8.97% | SF-295 CNS -6.11% | SF-539 CNS -1.66% | M14 melanoma 1.53%
inactive: MALME-3M melanoma 73.1% | MDA-MB-231 breast 19.4% | RXF 393 renal 25.7% | SF-268 CNS 23.9% | UACC-257 melanoma 72.2%

C=CCOc1ccc2c(c1)CC[C@@H]1[C@@H]2CC[C@]2(C)C(=O)/C(=N/O)C[C@@H]12
inactive: DU-145 prostate 21.8% | K-562 leukemia 19.5% | MALME-3M melanoma 74.4% | SF-268 CNS 43.8% | SF-295 CNS 78.7% | SF-539 CNS 86.6% | UACC-257 melanoma 76.5% | M14 melanoma 61.3%
active: MDA-MB-231 breast 9.69% | RXF 393 renal 1.96%
